± gives the standard deviation of the averaged measurements.

The experiment concerns AEK1 (Tb927.3.2440). As to the kind of experiment: percent reduction in TR-FRET probe signal relative to DMSO control; higher = stronger displacement of ATP-site probe (binding). The following applies: 1 µM; incubation time 1 h. Background: Time-resolved FRET reads energy transfer from a long-lived donor to a nearby acceptor.
For `COc1cc2ncnc(Nc3ccc(F)c(Cl)c3)c2cc1OCCCN1CCOCC1` [Gefitinib (ZD1839)], the “percent reduction in TR-FRET probe signal” value (“percent reduction” below) stood at 5.46 ± 21%.
Under `CN1CCN(C2CCN(C(=O)Nc3cc(Oc4ccc(NC(=O)C5(C(=O)Nc6ccc(F)cc6)CC5)c(F)c4)ccn3)CC2)CC1` [Golvatinib (E7050)] stands 0.527 ± 8%; under `CN1CC[C@H](c2c(O)cc(O)c3c(=O)cc(-c4ccccc4Cl)oc23)[C@H](O)C1` [Flavopiridol (Alvocidib)], -2.55 ± 4.6%; under `CS(=O)(=O)O.N#CC1(c2ccc(NC(=O)c3cccnc3NCc3ccncc3)cc2)CCCC1` [Apatinib], -2.66 ± 9.6%.
Under `Cc1csc(-c2nnc(Nc3ccc(Oc4ncccc4-c4ccnc(N)n4)cc3)c3ccccc23)c1` stands 55.7 ± 11%; under `Nc1nc(N)c2nc(-c3cccc(O)c3)c(-c3cccc(O)c3)nc2n1`, 19.3 ± 26%.
As for `Cc1cc(C(=O)NOCCO)c(Nc2ccc(I)cc2F)n(C)c1=O`, the “percent reduction” value is 4.03 ± 2.7%.
With `CCC[C@H](NC(=O)/C(C#N)=C/c1cccc(Br)n1)c1ccccc1` [Degrasyn (WP1130)], the “percent reduction” value amounted to 2.37 ± 17%.
Next, `Cl.Cl.OC(c1cc(-c2ccc(Cl)cc2)nc2ccccc12)C1CCCCN1` (stereo not drawn) [Vacquinol-1]: -5.59 ± 3.7%.
On to `CS(=O)(=O)N1CCc2c(-c3cnc(N)nc3)nc(N3CCOCC3)nc21`, for which the “percent reduction” value is -5.47 ± 9.1%.
Turning to `CCc1cc(Nc2nccc(-c3c(-c4ccc(OC)c(C(=O)Nc5c(F)cccc5F)c4)nc4ccccn34)n2)c(OC)cc1N1CCC(N2CCN(S(C)(=O)=O)CC2)CC1`, the “percent reduction” value was -12.2 ± 12%.
As to `Clc1ccc(C2(c3ccc(-c4cn[nH]c4)cc3)CCNCC2)cc1`, the “percent reduction” value was 27.3 ± 17%.
As for `COCC(=O)NC/C=C/c1ccc2ncnc(Nc3ccc(Oc4ccc(C)nc4)c(C)c3)c2c1`, the “percent reduction” value turned out to be 3.65 ± 5.5%.
Next, `CC(C)CC(NC(=O)C(Cc1ccccc1)NC(=O)C(CCC(N)=O)NC(=O)C(Cc1ccc(O)cc1)NC(=O)C(C)NC(=O)CNC(=O)C(CCCCN)NC(=O)C(Cc1c[nH]c2ccccc12)NC(=O)C(NC(=O)C(Cc1c[nH]c2ccccc12)NC(=O)C(CCCCN)NC(=O)CNC(=O)C(CC(N)=O)NC(=O)C(CCC(=O)O)NC(=O)C(Cc1c[nH]c2ccccc12)NC(=O)C(NC(=O)C(Cc1c[nH]c2ccccc12)NC(=O)C(CO)NC(=O)CNC(=O)C1CCCN1C(=O)C(Cc1c[nH]c2ccccc12)NC(=O)C(CCC(N)=O)NC(=O)C(Cc1ccccc1)NC(=O)CNC(=O)C(N)Cc1c[nH]cn1)C(C)O)C(C)O)C(=O)NC(CCCCN)C(=O)NCC(=O)NCC(=O)NCC(=O)NCC(=O)NC(CO)C(=O)NC(CCCNC(=N)N)C(=O)NC(CCCNC(=N)N)C(=O)NC(CCCNC(=N)N)C(=O)NC(CCCNC(=N)N)C(=O)NC(CCCNC(=N)N)C(=O)NC(CCCNC(=N)N)C(=O)NC(CCCNC(=N)N)C(=O)NC(CCCNC(=N)N)C(=O)NC(CCCNC(=N)N)C(=O)O` (stereo not drawn): -15.1 ± 6.2%; `CCS(=O)(=O)c1cccc(-c2cc(C(=O)NC3CCN(C)CC3)c(C)c3[nH]c4ncc(C)cc4c23)c1`: 79.9 ± 8.1%.
Under `CCOc1ccn(-c2ccc(F)cc2)c(=O)c1C(=O)Nc1ccc(Oc2ccnc(N)c2Cl)c(F)c1` stands -0.77 ± 15%.
For `N#CC[C@@H](C1CCCC1)n1cc(-c2ncnc3[nH]ccc23)cn1`, the “percent reduction” value is 19.4 ± 9.1%.
Next, `CC(C)(C)c1nc(-c2cccc(NS(=O)(=O)c3c(F)cccc3F)c2F)c(-c2ccnc(N)n2)s1`: 6.2 ± 7.3%; `Cc1nc(NC(=O)N2CCC[C@H]2C(N)=O)sc1-c1csc(C(C)(C)C)n1`: 3.71 ± 6.7%; `COc1cc2c(c(OC)c1OC)-c1c(cc3c(c1OC)OCO3)C[C@@H](C)[C@@H](C)C2` [Schisandrin B (Sch B)]: 13.6 ± 28%.
As for `CCn1c(=O)c(-c2ccc(-c3cncs3)cc2Cl)cc2cnc(Nc3ccc(N4CCN(C)CC4)cc3)nc21`, the “percent reduction” value amounted to 43.6 ± 6.3%.
`O=C(c1ccc(F)c(F)c1Nc1ccc(I)cc1F)N1CC(O)([C@@H]2CCCCN2)C1` [Cobimetinib (GDC-0973, RG7420)]: the “percent reduction” value stood at 2.36 ± 13%.
Under `Oc1ccc2ccccc2c1SSc1c(O)ccc2ccccc12` stands -9.34 ± 9%.
Under `NCC(=O)Nc1ccc(-n2nc(C(F)(F)F)cc2-c2ccc3c(ccc4ccccc43)c2)cc1` stands -2.82 ± 7.5%; under `COc1ccc(-c2ccc3c(N4CCOCC4)nc(N4C[C@@H](C)O[C@@H](C)C4)nc3n2)cc1CO`, -3.76 ± 6.3%.
Next, `CN1CCCN(C(=O)c2cccc(-c3ccc(/C=C4/C(=O)Nc5ccc(Cl)cc54)o3)c2)CC1.Cl`: -0.203 ± 9.8%; `COc1cc2ncc(-c3ccccc3)nc2cc1OC` [Tyrphostin AG 1296]: -3.11 ± 5.3%; `Nc1cccc(S(=O)(=O)N2CCCN(S(=O)(=O)c3ccc4c(c3)OCCO4)CC2)c1`: -6.38 ± 4.5%.
On to `CS(=O)(=O)c1cccc(CNc2nc(Nc3ccc4c(c3)CCC(=O)N4)ncc2C(F)(F)F)c1`, for which the “percent reduction” value was determined as 39.5 ± 13%.
As for `COc1cc(N2CCC(N3CCN(C)CC3)CC2)ccc1Nc1ncnc(Nc2ccccc2S(=O)(=O)C(C)C)n1`, the “percent reduction” value is -6.14 ± 6.2%.
Under `Oc1ccc(-c2nc(-c3ccc(F)cc3)c(-c3ccncc3)[nH]2)cc1` stands -5.77 ± 4%.
On to `S=C(NCc1ccc2c(c1)OCO2)N1CCN(c2ncnc3c2oc2ccccc23)CC1` [Amuvatinib (MP-470)], for which the “percent reduction” value turned out to be 3.8 ± 9.9%.
With `COc1ccc(COc2cc3oc(=O)c4cc(C(C)O)ccc4c3cc2OC)cc1` (stereo not drawn) [Palomid 529 (P529)], the “percent reduction” value is -5.44 ± 9.3%.
Consider `COc1c(C)c(C(=O)c2ccc(N)c(C(=O)[O][Na])c2)n2ccccc12`, for which the “percent reduction” value came to 6.59 ± 7.5%.
For `C[C@@]1(C(=O)Nc2ccc(F)nc2)CCCN1c1nc(Nc2cc(C3CC3)[nH]n2)c2cccn2n1`, the “percent reduction” value came out at 23.1 ± 8.1%.
As for `C=CC(=O)Nc1cccc(Oc2nc(Nc3ccc(N4CCN(C)CC4)cc3)ncc2Cl)c1`, the “percent reduction” value was found to be 1.06 ± 9.5%.
Turning to `COc1cc2ncnc(Nc3cccc(Cl)c3F)c2cc1OC(=O)N1CCN(C)C[C@H]1C`, the “percent reduction” value was determined as 9.77 ± 13%.
Take `O=C(Nc1cc(C(F)(F)F)cc(C(F)(F)F)c1)c1cc(Cl)ccc1O`: the “percent reduction” value came out at 8.68 ± 3.7%.
